# From PubChem BioAssay (EPA / NIEHS)
# Results filed as inconclusive are left out. The source made the active and inactive calls. The calls were made as follows: active = hit-call score of the fitted dose curve at least 0.9, where 1 is the maximum; inconclusive = response in the unintended direction; inactive = score below 0.9.
# How the values were obtained:
# [1] = biological target: Androgen receptor (Homo sapiens) (UniProt P10275); test: ATG_AR_TRANS: Attagene TRANS-FACTORIAL HepG2 Assay for human Androgen Receptor (AR) (AID 2282973); settings: HepG2 Attagene TRANS-FACTORIAL AR reporter transcription
# Chain of Androgen receptor (Homo sapiens) (P10275 whole entry, looked up, the tested form may be a part): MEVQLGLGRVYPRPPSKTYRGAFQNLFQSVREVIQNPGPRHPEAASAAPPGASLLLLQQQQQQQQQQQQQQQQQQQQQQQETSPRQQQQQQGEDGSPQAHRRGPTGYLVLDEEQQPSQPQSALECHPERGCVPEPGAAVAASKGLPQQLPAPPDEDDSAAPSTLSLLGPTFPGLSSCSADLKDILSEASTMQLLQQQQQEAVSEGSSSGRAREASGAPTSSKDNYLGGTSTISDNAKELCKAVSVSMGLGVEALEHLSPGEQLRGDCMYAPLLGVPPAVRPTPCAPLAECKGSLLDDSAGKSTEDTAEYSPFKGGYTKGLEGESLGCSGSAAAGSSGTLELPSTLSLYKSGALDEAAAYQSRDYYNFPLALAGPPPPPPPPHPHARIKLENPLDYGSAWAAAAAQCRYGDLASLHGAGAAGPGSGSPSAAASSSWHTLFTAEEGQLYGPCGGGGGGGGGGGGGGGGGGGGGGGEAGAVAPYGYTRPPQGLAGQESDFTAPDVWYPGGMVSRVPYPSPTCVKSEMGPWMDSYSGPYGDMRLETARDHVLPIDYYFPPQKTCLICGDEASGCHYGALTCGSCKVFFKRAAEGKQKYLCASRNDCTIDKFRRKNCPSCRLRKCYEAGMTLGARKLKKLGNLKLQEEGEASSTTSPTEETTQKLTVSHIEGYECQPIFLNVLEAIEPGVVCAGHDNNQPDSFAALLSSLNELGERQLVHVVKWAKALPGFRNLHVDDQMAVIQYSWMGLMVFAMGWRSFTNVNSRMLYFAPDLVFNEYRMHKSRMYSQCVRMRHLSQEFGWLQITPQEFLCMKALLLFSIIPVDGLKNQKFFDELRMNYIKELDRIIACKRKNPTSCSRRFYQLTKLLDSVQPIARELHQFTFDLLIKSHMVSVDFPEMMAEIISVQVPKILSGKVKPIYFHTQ
# Summary of the method: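 HepG2 cells transiently transfected with AR-Gal4 chimera and GAL4-UAS reporter units; chemical exposure 24 h. Reporter mRNA quantified by RT-PCR with fluorescent labelling and capillary electrophoresis; gain-of-signal fitted against DMSO.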
# [2] = biological target: rat Monoamine Oxidase, MAO-B, Central (MAOBC), Maob (gene 25750) (UniProt P19643); test: NVS_ENZ_rMAOBC: NovaScreen (NVS) Enzymatic Assay for rat Monoamine Oxidase, MAO-B, Central (MAOBC) (AID 2283238)
# Chain of rat Monoamine Oxidase, MAO-B, Central (MAOBC), Maob (gene 25750) (P19643 whole entry, looked up): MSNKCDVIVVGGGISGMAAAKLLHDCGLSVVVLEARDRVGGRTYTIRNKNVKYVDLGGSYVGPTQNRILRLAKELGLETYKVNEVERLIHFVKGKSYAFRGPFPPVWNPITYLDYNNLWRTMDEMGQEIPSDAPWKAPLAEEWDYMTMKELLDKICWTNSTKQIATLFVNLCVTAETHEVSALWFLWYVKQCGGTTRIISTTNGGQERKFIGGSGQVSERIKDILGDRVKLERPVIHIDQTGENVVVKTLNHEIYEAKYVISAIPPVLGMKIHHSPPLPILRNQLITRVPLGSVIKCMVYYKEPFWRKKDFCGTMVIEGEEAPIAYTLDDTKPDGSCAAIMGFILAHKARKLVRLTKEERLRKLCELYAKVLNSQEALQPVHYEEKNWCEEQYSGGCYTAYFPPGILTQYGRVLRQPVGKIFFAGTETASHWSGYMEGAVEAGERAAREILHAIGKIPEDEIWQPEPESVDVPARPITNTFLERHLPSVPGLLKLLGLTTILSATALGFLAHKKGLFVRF
# Summary of the method: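 Cell-free radiometric assay, rat brain lysate. Read-out: scintillation counts, 1.17 h post-dosing. Screen 25 uM in duplicate; actives (e.g. ≥30% inhibition) then singleton concentration-response, max 50 uM. Activity loss fitted relative to DMSO.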
# [3] = biological target: rat Monoamine Oxidase, MAO-B, Peripheral (MAOBP), Maob (gene 25750) (UniProt P19643); test: NVS_ENZ_rMAOBP: NovaScreen (NVS) Enzymatic Assay for rat Monoamine Oxidase, MAO-B, Peripheral (MAOBP) (AID 2283242)
# Chain of rat Monoamine Oxidase, MAO-B, Peripheral (MAOBP), Maob (gene 25750) (P19643 whole entry, looked up): as above
# [4] = biological target: human Phosphatase and Tensin Homolog (PTEN), PTEN (gene 5728) (UniProt P60484); test: NVS_ENZ_hPTEN: NovaScreen (NVS) Enzymatic Assay for human Phosphatase and Tensin Homolog (PTEN) (AID 2283203)
# Chain of human Phosphatase and Tensin Homolog (PTEN), PTEN (gene 5728) (P60484 whole entry, looked up): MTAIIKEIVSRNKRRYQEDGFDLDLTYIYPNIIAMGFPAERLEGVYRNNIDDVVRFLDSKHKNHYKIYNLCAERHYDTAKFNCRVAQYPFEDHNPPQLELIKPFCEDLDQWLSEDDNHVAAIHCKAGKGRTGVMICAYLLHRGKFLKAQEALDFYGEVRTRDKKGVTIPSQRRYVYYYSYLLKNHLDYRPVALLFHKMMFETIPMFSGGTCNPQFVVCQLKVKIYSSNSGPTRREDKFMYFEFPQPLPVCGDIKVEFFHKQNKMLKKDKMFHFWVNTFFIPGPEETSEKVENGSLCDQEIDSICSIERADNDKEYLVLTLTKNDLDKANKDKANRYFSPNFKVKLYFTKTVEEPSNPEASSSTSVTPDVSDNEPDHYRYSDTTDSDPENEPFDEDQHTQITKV
# Summary of the method: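 Loss of fluorescent product signal after mobility-shift separation reports PTEN activity, recombinant human enzyme, 1 h after compound addition. Single 25 uM duplicate screen, then concentration-response on actives; DMSO baseline.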
# [5] = biological target: human Matrix Metalloproteinase-1 (MMP1), MMP1 (gene 4312) (UniProt P03956); test: NVS_ENZ_hMMP1: NovaScreen (NVS) Enzymatic Assay for human Matrix Metalloproteinase-1 (MMP1) (AID 2283181)
# Chain of human Matrix Metalloproteinase-1 (MMP1), MMP1 (gene 4312) (P03956 whole entry, looked up): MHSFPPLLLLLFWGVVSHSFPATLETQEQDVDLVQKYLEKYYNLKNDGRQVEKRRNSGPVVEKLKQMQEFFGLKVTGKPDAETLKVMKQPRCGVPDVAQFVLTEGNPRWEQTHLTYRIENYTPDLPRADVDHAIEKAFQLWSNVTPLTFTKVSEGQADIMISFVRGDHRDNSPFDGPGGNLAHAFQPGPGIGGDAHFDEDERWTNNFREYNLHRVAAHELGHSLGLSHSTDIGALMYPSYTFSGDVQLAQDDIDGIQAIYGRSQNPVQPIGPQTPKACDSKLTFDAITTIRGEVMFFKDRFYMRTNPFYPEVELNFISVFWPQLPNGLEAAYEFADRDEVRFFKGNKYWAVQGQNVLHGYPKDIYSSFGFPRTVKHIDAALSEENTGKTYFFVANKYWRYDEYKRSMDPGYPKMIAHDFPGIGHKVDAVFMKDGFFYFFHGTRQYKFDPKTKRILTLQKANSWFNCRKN
# Summary of the method: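 Cell-free fluorescent substrate assay of human MMP1, read after 1 h. A single 25 uM duplicate screen was followed by concentration series to a maximum of 50 uM for actives meeting threshold; inhibition analysed against DMSO baseline.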
# [6] = biological target: human p21 Activated Kinase 4 (PAK4), PAK4 (gene 10298) (UniProt O96013); test: NVS_ENZ_hPAK4: NovaScreen (NVS) Enzymatic Assay for human p21 Activated Kinase 4 (PAK4) (AID 2283189)
# Chain of human p21 Activated Kinase 4 (PAK4), PAK4 (gene 10298) (O96013 whole entry, looked up): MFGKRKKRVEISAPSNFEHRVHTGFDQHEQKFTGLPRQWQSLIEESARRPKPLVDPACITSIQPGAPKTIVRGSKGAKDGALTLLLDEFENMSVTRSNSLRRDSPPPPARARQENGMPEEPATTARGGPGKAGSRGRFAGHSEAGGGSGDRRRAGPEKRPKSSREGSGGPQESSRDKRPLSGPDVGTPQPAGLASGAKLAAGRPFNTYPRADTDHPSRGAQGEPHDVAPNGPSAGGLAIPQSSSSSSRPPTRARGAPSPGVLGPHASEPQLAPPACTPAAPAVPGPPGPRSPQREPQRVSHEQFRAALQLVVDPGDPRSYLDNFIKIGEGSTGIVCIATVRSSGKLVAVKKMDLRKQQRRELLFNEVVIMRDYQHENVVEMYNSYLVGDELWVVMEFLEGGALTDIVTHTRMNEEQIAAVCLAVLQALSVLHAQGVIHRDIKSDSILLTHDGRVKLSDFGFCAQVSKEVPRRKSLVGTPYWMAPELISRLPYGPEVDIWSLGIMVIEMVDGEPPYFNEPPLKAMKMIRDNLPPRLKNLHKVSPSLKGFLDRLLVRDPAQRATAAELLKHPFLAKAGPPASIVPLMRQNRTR
# Summary of the method: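 Extracted PAK4 enzyme activity read by fluorescence with mobility-shift separation 1 h after chemical addition. Duplicate single-concentration screen at 25 uM, DMSO as negative control.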
# [7] = biological target: human MET Proto-Oncogene, Receptor Tyrosine Kinase (MET), MET (gene 4233) (UniProt P08581); test: NVS_ENZ_hMet: NovaScreen (NVS) Enzymatic Assay for human MET Proto-Oncogene, Receptor Tyrosine Kinase (MET) (AID 2283180)
# Chain of human MET Proto-Oncogene, Receptor Tyrosine Kinase (MET), MET (gene 4233) (P08581 whole entry, looked up): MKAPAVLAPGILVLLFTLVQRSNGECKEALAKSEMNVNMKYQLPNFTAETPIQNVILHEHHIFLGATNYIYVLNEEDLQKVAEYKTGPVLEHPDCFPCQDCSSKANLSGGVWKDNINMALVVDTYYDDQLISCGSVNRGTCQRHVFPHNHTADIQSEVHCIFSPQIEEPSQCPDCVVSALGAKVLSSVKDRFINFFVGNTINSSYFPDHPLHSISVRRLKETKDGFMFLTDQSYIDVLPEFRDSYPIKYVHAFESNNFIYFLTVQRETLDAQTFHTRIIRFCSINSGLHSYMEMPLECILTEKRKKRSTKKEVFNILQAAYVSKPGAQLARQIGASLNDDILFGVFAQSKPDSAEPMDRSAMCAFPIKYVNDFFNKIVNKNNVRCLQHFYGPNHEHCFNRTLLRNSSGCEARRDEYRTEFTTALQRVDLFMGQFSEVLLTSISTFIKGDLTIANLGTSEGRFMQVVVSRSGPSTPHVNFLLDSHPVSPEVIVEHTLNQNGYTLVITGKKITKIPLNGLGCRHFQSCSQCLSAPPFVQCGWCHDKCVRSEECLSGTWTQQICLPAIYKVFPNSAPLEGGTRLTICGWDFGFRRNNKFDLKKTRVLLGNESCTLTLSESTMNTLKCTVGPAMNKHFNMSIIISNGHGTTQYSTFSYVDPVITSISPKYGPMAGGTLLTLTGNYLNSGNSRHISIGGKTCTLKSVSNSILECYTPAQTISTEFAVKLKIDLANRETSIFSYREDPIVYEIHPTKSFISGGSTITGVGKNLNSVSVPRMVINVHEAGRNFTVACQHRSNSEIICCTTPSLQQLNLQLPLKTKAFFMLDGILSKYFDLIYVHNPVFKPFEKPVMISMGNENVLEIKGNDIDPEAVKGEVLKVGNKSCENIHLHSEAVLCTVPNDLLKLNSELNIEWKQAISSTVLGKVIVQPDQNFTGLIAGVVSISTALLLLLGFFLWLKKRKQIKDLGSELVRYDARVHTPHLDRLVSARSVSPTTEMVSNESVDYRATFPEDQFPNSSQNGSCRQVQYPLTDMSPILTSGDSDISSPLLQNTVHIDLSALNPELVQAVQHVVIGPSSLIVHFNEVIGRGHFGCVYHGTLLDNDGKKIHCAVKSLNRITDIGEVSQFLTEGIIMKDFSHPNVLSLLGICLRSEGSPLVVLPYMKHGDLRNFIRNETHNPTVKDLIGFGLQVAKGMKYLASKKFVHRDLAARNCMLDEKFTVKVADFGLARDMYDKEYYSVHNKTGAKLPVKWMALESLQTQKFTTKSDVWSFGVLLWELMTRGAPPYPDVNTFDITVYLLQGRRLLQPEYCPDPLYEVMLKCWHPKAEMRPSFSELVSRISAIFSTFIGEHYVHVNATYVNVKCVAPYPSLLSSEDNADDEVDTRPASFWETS
# Summary of the method: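 Hits from a 25 uM duplicate screen were retested in concentration series up to 50 uM. Enzyme activity was measured by fluorescence after electrophoretic separation of product from substrate, 1 h after compound addition, relative to DMSO.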
# [8] = test system: rat Monoamine Oxidase, MAO-A, Central (MAOAC), gene 29253; test: NVS_ENZ_rMAOAC: NovaScreen (NVS) Enzymatic Assay for rat Monoamine Oxidase, MAO-A, Central (MAOAC) (AID 2283243);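 also: potency refers to inhibition seen as signal drop below DMSO baseline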
# Summary of the method: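 Scintillation read-out of MAO-A activity in rat brain lysate, 1.5 h post-dosing. Primary single-concentration screen: 25 uM, duplicate; actives re-tested in concentration series. DMSO = negative control/baseline.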
# [9] = biological target: Norway rat Vesicular Monoamine Transporter (VMAT2), neurotransmitter transporter, Slc18a2 (gene 25549) (UniProt Q01827); test: NVS_TR_rVMAT2: NovaScreen (NVS) Transporter Assay for Norway rat Vesicular Monoamine Transporter (VMAT2), neurotransmitter transporter (AID 2283376);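 also: actives lower the bound radioligand signal below the DMSO level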
# Chain of Norway rat Vesicular Monoamine Transporter (VMAT2), neurotransmitter transporter, Slc18a2 (gene 25549) (Q01827 whole entry, looked up): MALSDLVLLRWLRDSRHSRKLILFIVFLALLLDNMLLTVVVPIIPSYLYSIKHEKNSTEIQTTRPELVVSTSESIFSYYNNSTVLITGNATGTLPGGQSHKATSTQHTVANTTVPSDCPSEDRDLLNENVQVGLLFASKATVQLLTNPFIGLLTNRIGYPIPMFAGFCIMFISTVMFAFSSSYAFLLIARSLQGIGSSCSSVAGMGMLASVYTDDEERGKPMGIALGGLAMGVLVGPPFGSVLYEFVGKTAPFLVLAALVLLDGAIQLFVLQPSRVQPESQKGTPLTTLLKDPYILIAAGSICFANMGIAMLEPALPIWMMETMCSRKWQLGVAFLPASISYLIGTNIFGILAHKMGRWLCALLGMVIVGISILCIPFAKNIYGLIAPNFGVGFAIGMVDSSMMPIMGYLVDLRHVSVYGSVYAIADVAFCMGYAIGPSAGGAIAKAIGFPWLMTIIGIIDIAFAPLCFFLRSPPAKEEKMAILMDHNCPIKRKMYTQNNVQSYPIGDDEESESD
# Summary of the method: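 Filter-based scintillation counting of radioligand bound to rat forebrain-derived VMAT2 protein, cell-free, 1 h post-dose. Signal loss relative to DMSO control scored; single-concentration duplicate screen (25 uM) followed by concentration-response testing of actives.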
# [10] = biological target: Voltage-dependent N-type calcium channel subunit alpha-1B (Rattus norvegicus) (UniProt Q02294); test: NVS_IC_rCaChN: NovaScreen (NVS) Ion Channel Assay for rat Calcium Channel, Type N (CaChN) (AID 2283317)
# [11] = biological target: human Mitogen-Activated Protein Kinase 1 (MAPK 1), MAPK1 (gene 5594) (UniProt P28482); test: NVS_ENZ_hMAPK1: NovaScreen (NVS) Enzymatic Assay for human Mitogen-Activated Protein Kinase 1 (MAPK 1) (AID 2283175)
# Summary of the method: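 Cell-free recombinant human MAPK1 enzymatic assay, fluorescence/electrophoretic mobility shift read at 1 h; loss of signal vs DMSO. Primary screen in duplicate at 25 uM; actives (e.g. ≥30% inhibition) run as concentration-response up to 50 uM.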
# [12] = biological target: human Raf-1 Proto-Oncogene, serine/threonine Kinase (RAF1), RAF1 (gene 5894) (UniProt P04049); test: NVS_ENZ_hRAF1: NovaScreen (NVS) Enzymatic Assay for human Raf-1 Proto-Oncogene, serine/threonine Kinase (RAF1) (AID 2283216)
# Summary of the method: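 Single-point screening at 25 uM (duplicate), followed by singleton concentration-response to 50 uM maximum for chemicals exceeding threshold. Enzyme activity from fluorescent substrate-product mobility-shift separation after 1 h, relative to DMSO.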
# [13] = ATG_M_32_XSP2: Attagene TRANS-FACTORIAL Multi-Species (XSP2) HepG2 Assay for M19 Transcription Factor (Internal Marker) (AID 2283826)
# Summary of the method: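 HepG2 cells transiently transfected with GAL4-UAS reporter units; XSP2 panel included 3 nM 6-alpha-fluorotestosterone and 1.5 nM norgestrel for androgen receptor stimulation. Reporter mRNA read 24 h post-dosing by RT-PCR/capillary electrophoresis; fitted upward versus DMSO.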
smiles,measurement,setting,value
O=C(NS(=O)(=O)/C=C/c1cccs1)c1ccc(F)cc1Br,outcome,[1],inactive
same,outcome,[2],inactive
same,outcome,[3],inactive
CC=CC(=O)C1=C(C)C=CCC1(C)C,outcome,[1],inactive
same,outcome,[4],inactive
C=CCCCCCCCCCCCC,outcome,[1],inactive
same,outcome,[5],inactive
same,outcome,[6],inactive
same,outcome,[3],inactive
CC(C)=CCCC(C)O (stereo unspecified),outcome,[1],inactive
same,outcome,[4],inactive
O=C(c1ccccc1)c1ccccc1,outcome,[1],inactive
same,outcome,[7],inactive
Clc1cccc(Cl)n1,outcome,[1],inactive
same,outcome,[8],inactive
COCCC(=O)OC,outcome,[1],inactive
same,outcome,[8],inactive
CCN(CCC#N)c1ccc(N=Nc2ccc([N+](=O)[O-])cc2)cc1,outcome,[1],inactive
same,outcome,[4],inactive
same,outcome,[9],inactive
O=C(CCCCCCCCc1cccnc1)N1CCC(C=C(c2ccccc2)c2ccccc2)CC1,outcome,[1],inactive
same,outcome,[2],inactive
same,outcome,[10],inactive
Clc1cc(Cl)c(-c2c(Cl)c(Cl)cc(Cl)c2Cl)cc1Cl,outcome,[1],inactive
same,AC50,[4],12.5 µM (active)
CCc1cccc(C)c1N(C(=O)CS(=O)(=O)O)C(C)COC (stereo unspecified),outcome,[1],inactive
same,outcome,[4],inactive
CN(Cc1cnc2nc(N)nc(N)c2n1)c1ccc(C(=O)N[C@@H](CCC(=O)O)C(=O)O)cc1,outcome,[1],inactive
same,outcome,[2],inactive
COCCOCCOC,outcome,[1],inactive
same,outcome,[5],inactive
Cc1ccc(-c2cc(C(F)(F)F)nn2-c2ccc(S(N)(=O)=O)cc2)cc1,outcome,[1],inactive
same,outcome,[11],inactive
CCOC(=O)CC(C)O (stereo unspecified),outcome,[1],inactive
same,outcome,[8],inactive
C#CC(O)C(CC)CCCC (stereo unspecified),outcome,[1],inactive
same,outcome,[12],inactive
O=c1c(-c2ccc(O)cc2)coc2cc(O)ccc12,outcome,[1],inactive
same,outcome,[3],inactive
same,outcome,[13],inactive
CCCCC(CC)C(=O)OCCOCCOCCOC(=O)C(CC)CCCC (stereo unspecified),outcome,[1],inactive
same,outcome,[8],inactive
C=CC(=O)OCCN(CC)CC,outcome,[1],inactive
same,outcome,[8],inactive
CC1CCC(C(C)(C)O)CC1 (stereo unspecified),outcome,[1],inactive
same,AC50,[4],1.56 µM (active)
